# Experimental data as given in PubChem BioAssay (NCI).
# About 83,000 compounds went through this panel and 20% of them were active in at least one assay; those are over-represented in the sample as a whole.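 Note: values are percent growth. 100 is the growth of untreated cells, values between 100 and 0 indicate rising inhibition; between -100 and 0 indicates cell death.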 Active and inactive are the calls of the source. The calls were made as follows: active = growth percent below 10; inactive = the rest.
# System: TK-10 renal
# Test: NCI-60 one-dose screen, 48 h (100 = growth as untreated, 0 = no growth, -100 = all killed)
# Conditions: 10 µM unless noted
row,Compound,growth
1,CCOC(=O)c1cnn(-c2nc(-c3ccc(F)cc3)c(C#N)c(N3CCOCC3)n2)c1N,64% (inactive)
2,Cc1c(O)c(=O)ccn1-c1nc2ccccc2s1,91.2% (inactive)
3,Nc1ccc(C2=NN(C(=O)c3cc(-c4ccc(Cl)cc4)nc4ccccc34)C(c3ccc(Cl)cc3)C2)cc1 (configuration not stated),55.3% (inactive)
4,COc1ccc2nc(-c3ccc(OC)c(OC)c3)cc(-c3nnc(SCC(=O)Nc4ccc(C(C)=O)cc4)o3)c2c1,109% (inactive)
5,CNCc1cccc2c1OCCOCCOCCN(CCN1CCOCC1)S(=O)(=O)c1ccc(cc1)-c1cnc(N)c(n1)C(=O)N2,43.9% (inactive)
6,COc1cc(C2=NN(C(C)=O)C(c3cccc(Nc4ccnc5cc(C(F)(F)F)ccc45)c3)C2)cc(OC)c1OC (configuration not stated),58.3% (inactive)
7,CC(C)CSc1nc(Nc2ccccc2)c(C#N)c(-c2ccc(F)cc2)n1,-22.9% (active)
8,CNc1cccc2c1C(=O)c1cccc(N)c1C2=O,25.8% (inactive)
9,NC(=O)c1ccc(C2C3=C(CCCC3=O)OC3=C2C(=O)c2ccccc2C3=O)cc1 (configuration not stated),98.2% (inactive)
10,C=CCn1c(SCC(=O)Nc2ccc(C(=O)/C=C/c3ccc(Cl)cc3)cc2)nnc1-c1cc(OC)c(OC)c(OC)c1,102% (inactive)
11,C=C1C(=O)O[C@H]2[C@H]1CC/C(C=Nc1c(N)cc(F)cc1Br)=C\CC[C@@]1(C)O[C@@H]21,81.7% (inactive)
12,COc1cc(-c2csc(NC(=O)Nc3ccc(Cl)cc3)n2)cc(OC)c1OC,26.6% (inactive)
13,COc1ccc(C(=O)c2cc(OC)c(C)c(OC)c2)cc1OC(=O)CCl,66.5% (inactive)
14,Nc1c(C(=O)Nc2cccc3ccccc23)sc2nc3c(cc12)COCC3,96.4% (inactive)
15,CN(C)C(CNc1oc(-c2cccc3ccccc23)nc1C#N)c1ccco1 (configuration not stated),109% (inactive)
16,Cc1cnc(-c2ccc(-c3ccc(NC(=O)Nc4c(F)cc(F)cc4F)cc3F)c3c2C(=O)NC3)[nH]1,83.6% (inactive)
17,COc1ccc(-c2cc(C(=O)N3N=C(c4ccc(N)cc4)CC3c3ccc(OC)cc3)c3cc(OC)ccc3n2)cc1 (configuration not stated),93.8% (inactive)
18,COc1cc([C@H](C)c2ccc3ccccc3c2)cc(OC)c1OC,61.4% (inactive)
19,O=c1nc(-c2ccccc2)c2cc(-c3ccc(N4CCCC4)nc3)ccc2[nH]1,88.5% (inactive)

row,Compound,growth
1,Cc1cccc2nc3c(n12)C(=O)C(=O)c1ccccc1-3,125% (inactive)
2,CC(=O)Nc1c(C(=O)Nc2ccccc2)sc2nc3c(cc12)C(OC(C)=O)CCC3 (configuration not stated),75.9% (inactive)
3,CCN1CCN(c2ccc(NC(=O)Nc3nc4ccc(-c5ccccc5OC)cc4s3)cc2)CC1,-48% (active)
4,Cc1cc(Cl)cc(CN(Cc2ccccc2)Cc2c(O)ccc3ccccc23)c1O,110% (inactive)
5,COC1=CC=CC2(OC)C3(O)CCCc4cccc(c43)N3C(=O)COC132 (configuration not stated),96.7% (inactive)
6,C=C1C(=O)O[C@H]2[C@H]1CC/C(COC(=O)N1CCC[C@H]1C(=O)Nc1ccc(OC)c(C(N)=O)c1O)=C\CC[C@@]1(C)O[C@@H]21,-4.11% (active)
7,Cc1cc(C)nc(NS(=O)(=O)c2ccc(Nc3ccc4c5c(n(CCCN(C)C)c(=O)c4c3)-c3ccccc3C5=O)cc2)n1,87.9% (inactive)
8,COc1cc(NC(=O)c2cc(O)c(C/C=C(\C)CCC=C(C)C)c(O)c2)cc2c1O[C@]1(C)CC[C@@H](O)C(C)(C)[C@H]1C2,56.1% (inactive)
9,CCCCCCN1C(=O)CN=C1Nc1ccc2cc3ccc(NC4=NCC(=O)N4CCCCCC)cc3nc2c1,75.9% (inactive)
10,Nc1ccc(C2=NN(C(=O)c3cc(-c4ccc(Cl)cc4)nc4ccccc34)C(c3ccccc3)C2)cc1 (configuration not stated),58.5% (inactive)
11,CN(CCC#N)C(=O)Nc1ccccc1,84.1% (inactive)
12,C=C(C)[C@@H]1CC[C@]2(C(=O)OCCCC[P+](c3ccccc3)(c3ccccc3)c3ccccc3)CC[C@]3(C)[C@H](CC[C@@H]4[C@@]5(C)CC[C@H](OC(=O)C(Cl)Cl)C(C)(C)[C@@H]5CC[C@]43C)[C@@H]12,-36.2% (active)
13,CSc1cccc(NC(=O)Nc2nc3c(C)cccc3s2)c1,119% (inactive)
14,O=C(O)c1cn(C2CC2)c2cc(N3CCN(Cc4nnc(Nc5ccccc5)o4)CC3)c(F)cc2c1=O,112% (inactive)
15,O=C1CS/C(=N/c2nnc(-c3ccc(O)cc3)s2)N1,115% (inactive)
16,COc1ccc2c(c1)C1(C(=O)N2)C(C#N)=C(c2ccccc2)Nc2c1c(-c1ccccc1)nn2-c1ccccc1 (configuration not stated),90.7% (inactive)
17,CCN1CCC[C@H]1c1cc(O)c2c(c1OC)C[C@H]1C[C@H]3[C@H](N)C(=O)C(C(N)=O)=C(O)[C@@]3(O)C(=O)C1=C2O,-8.12% (active)
18,O=C(/C(=C/c1ccc([N+](=O)[O-])cc1)SCc1ccccc1)c1ccc(Cl)cc1,103% (inactive)
